# According to PubChem BioAssay (Tox21):
# Results filed as inconclusive are left out. Entries that show only a call come without a potency. The source made the active and inactive calls. Unless noted, calls come from the whole dose curve; as a rule, active = well fitted curve in the direction sought with a large enough effect in the repeat runs; inconclusive = weak or mixed curves; inactive = flat fitted curve, though single readings scatter. Positions of bridges follow the written chain, without caps; N, C: chain ends. Non-standard residues stand in square brackets, D forms with d. Residues, ends and D or L forms follow the SMILES beside them. *: point of attachment. X2 = CC[C@H](C)CCCCC(=O)*; Orn = NCCC[C@H](N)C(=O)O; Dab = NCC[C@H](N)C(=O)O; Mpa = O=C(O)CCS
# Tests used:
# [1] = qHTS assay to test for compound auto fluorescence at 460 nm (blue) in HEK293 cell free culture (AID 720681)
# Method in brief: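 Test compounds were pinned into cell-free culture medium (DMEM with 10% FBS) and fluorescence was read directly at Ex/Em 405/460 nm. Signals were expressed as fluorescence equivalents of triamterene, with DMSO vehicle as control.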
# [2] = qHTS assay to test for compound auto fluorescence at 535 nm (green) in HEK293 cell free culture (AID 720682)
# Method in brief: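 Cell-free medium (DMEM, 10% FBS) receives compound or DMSO by pintool. Plate read directly at Ex 485/Em 535 nm. Signal converted to fluorescein equivalency.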
# [3] = qHTS assay to test for compound auto fluorescence at 590 nm (red) in HEK293 cell free culture (AID 720683)
# Method in brief: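 Tox21 10K library compounds were pinned into cell-free DMEM with 10% FBS and fluorescence was read at excitation 540 nm. Activity is expressed as Rose Bengal sodium equivalency.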
# [4] = qHTS assay to test for compound auto fluorescence at 590 nm (red) in HepG2 cell free culture (AID 720684)
# Method in brief: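 Measured in medium alone (MEM containing 10% FBS) following pintool addition of compound; emission at 590 nm with 540 nm excitation, referenced to Rose Bengal sodium.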
# [5] = qHTS assay to test for compound auto fluorescence at 460 nm (blue) in HepG2 cell free culture (AID 720685)
# Method in brief: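 Compound (23 nL) or DMSO pinned into cell-free MEM with 10% FBS; blue fluorescence read at 405/460 nm excitation/emission, expressed as auto-fluorescence equivalency to triamterene.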
# [6] = qHTS assay to test for compound auto fluorescence at 535 nm (green) in HepG2 cell free culture (AID 720686)
# [7] = qHTS assay to test for compound auto fluorescence at 460 nm (blue) in HepG2 cells (AID 720687)
# Method in brief: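 Cells (2,000/well in MEM with 10% FBS) attached overnight at 37 C, then were exposed to compound or DMSO for 1 hr at 37 C, 5% CO2. Fluorescence read at Ex/Em 405/460 nm, expressed as triamterene-equivalent signal.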
# [8] = target: Glucocorticoid receptor (Homo sapiens) (UniProt P04150); assay: qHTS assay to identify small molecule agonists of the glucocorticoid receptor (GR) signaling pathway (AID 720691; active = well fitted activation curve with a large enough effect in the signal ratio in the repeat runs, not every such curve was filed as active; the % refers to the signal ratio); settings: GR-bla HeLa, beta-lactamase reporter ratio, 18 h; activation: at 62.4 µM (top of the series)
# Chain of Glucocorticoid receptor (Homo sapiens) (P04150 whole entry, looked up): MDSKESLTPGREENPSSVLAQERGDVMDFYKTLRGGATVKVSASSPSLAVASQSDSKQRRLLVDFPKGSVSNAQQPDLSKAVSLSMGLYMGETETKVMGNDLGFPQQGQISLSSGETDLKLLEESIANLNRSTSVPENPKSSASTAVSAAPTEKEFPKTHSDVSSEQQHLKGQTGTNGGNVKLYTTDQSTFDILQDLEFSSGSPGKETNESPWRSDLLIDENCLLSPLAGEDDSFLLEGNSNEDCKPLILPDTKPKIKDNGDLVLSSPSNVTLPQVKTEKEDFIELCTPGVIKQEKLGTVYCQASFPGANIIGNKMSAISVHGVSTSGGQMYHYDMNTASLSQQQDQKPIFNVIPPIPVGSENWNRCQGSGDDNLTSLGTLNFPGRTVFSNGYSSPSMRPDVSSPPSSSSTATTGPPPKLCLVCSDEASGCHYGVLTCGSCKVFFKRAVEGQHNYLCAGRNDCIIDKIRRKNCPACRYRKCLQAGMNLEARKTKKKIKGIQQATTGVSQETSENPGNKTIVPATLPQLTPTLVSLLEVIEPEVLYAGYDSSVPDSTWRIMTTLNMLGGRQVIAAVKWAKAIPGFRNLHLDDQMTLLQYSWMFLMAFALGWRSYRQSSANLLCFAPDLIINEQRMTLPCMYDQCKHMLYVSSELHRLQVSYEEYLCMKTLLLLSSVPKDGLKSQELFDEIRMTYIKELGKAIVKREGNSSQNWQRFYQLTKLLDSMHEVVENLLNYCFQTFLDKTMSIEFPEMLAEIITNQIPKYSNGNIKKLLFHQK
# Method in brief: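 Fluorescence intensity from LiveBLAzer B/G FRET substrate (2 h, room temperature) reports beta-lactamase expression driven by the glucocorticoid response element in GR-bla HeLa cells after 18 h compound exposure at 37 C.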
# [9] = target: Glucocorticoid receptor (Homo sapiens) (UniProt P04150); assay: qHTS assay to identify small molecule antagonists of the glucocorticoid receptor (GR) signaling pathway (AID 720692; active = well fitted inhibition curve with a large enough effect in the signal ratio in the repeat runs, not every such curve was filed as active; the % refers to the signal ratio; note: potency is the fitted concentration of half-maximal effect)
# Method in brief: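 HeLa GR-bla cells; cmpd + dex 5 nM final, 18 h 37 C; LiveBLAzer B/G FRET substrate 2 h RT; fluorescence intensity read. Antagonist mode, qHTS.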
Structure (SMILES),Potency [1],Potency [2],Potency [3],Potency [4],outcome [5],Potency [6],outcome [7],Potency [8],Potency [9]
O=C(O)c1cccc(/C=C2/C[C@@H]3[C@@H](/C=C/[C@@H](O)C4CCCCC4)[C@H](O)C[C@@H]3O2)c1,inactive,inactive,inactive,inactive,inactive,inactive,inactive,inactive,inactive
C#C[C@]1(OC(C)=O)CC[C@H]2[C@@H]3CCC4=CC(=O)CC[C@@H]4[C@H]3CC[C@@]21C,inactive,inactive,inactive,inactive,inactive,inactive,inactive,,2.13 µM (active)
CCOc1ccc(C[C@H]2NC(=O)CCSSC[C@@H](C(=O)N3CCC[C@H]3C(=O)N[C@@H](CCCN)C(=O)NCC(N)=O)NC(=O)[C@H](CC(N)=O)NC(=O)[C@H]([C@@H](C)O)NC(=O)[C@H]([C@@H](C)CC)NC2=O)cc1 ([Mpa][dY](Et)ITNCP[Orn]G-NH2; disulfide 1-6),inactive,inactive,inactive,inactive,inactive,inactive,inactive,inactive,inactive
CC(CN1c2ccccc2Sc2cccnc21)N(C)C (stereo not drawn),inactive,inactive,inactive,inactive,inactive,inactive,inactive,inactive,
CCCCCCCCCCCCCCCCOCCOCCOCCOCCOCCOCCOCCOCCOCCOCCOCCOCCOCCOCCOCCOCCOCCOCCOCCOCCO,,inactive,inactive,inactive,inactive,inactive,inactive,,
CCC(CN)CC(C)CCNCC(O)CNCC(C)CC(CC)CN (stereo not drawn),inactive,inactive,inactive,inactive,inactive,inactive,inactive,,inactive
CC[C@H](C)CCCCC(=O)N[C@@H](CCN)C(=O)N[C@H](C(=O)N[C@@H](CCN)C(=O)N[C@H]1CCNC(=O)[C@@H]([C@H](C)O)NC(=O)[C@H](CCN)NC(=O)[C@H](CCN)NC(=O)[C@H](CC(C)C)NC(=O)[C@@H](CC(C)C)NC(=O)[C@H](CCN)NC1=O)[C@@H](C)O (X2-[Dab]T[Dab][Dab][Dab][dL]L[Dab][Dab][dT]; lactam 4-C),inactive,inactive,inactive,inactive,inactive,,inactive,inactive,inactive
O=C(O[C@H]1CN2CCC1CC2)N1CCc2ccccc2[C@@H]1c1ccccc1,inactive,inactive,inactive,inactive,inactive,,inactive,inactive,inactive
CCOC(=O)C1=C(COCCN)NC(C)=C(C(=O)OC)C1c1ccccc1Cl (stereo not drawn),inactive,inactive,inactive,inactive,inactive,inactive,inactive,,inactive
Cn1c(O)c(N=NC(N)=S)c2ccccc21,inactive,inactive,,inactive,inactive,inactive,inactive,,
c1ccc2c(c1)Sc1ccccc1N2CCN1CCCC1,inactive,inactive,inactive,inactive,inactive,inactive,inactive,inactive,
O=C[C@H](O)[C@@H](O)[C@H](O[C@H]1O[C@H](CO)[C@@H](O[C@H]2O[C@H](CO)[C@@H](O)[C@H](O)[C@H]2O)[C@H](O)[C@H]1O)[C@H](O)CO,inactive,inactive,,inactive,inactive,,,inactive,
CC(C)(CO)[C@@H](O)C(=O)NCCC(=O)NCCSSCCNC(=O)CCNC(=O)[C@H](O)C(C)(C)CO,inactive,inactive,inactive,inactive,inactive,,inactive,inactive,inactive
C=C1CC[C@H](O)CC1=C/C=C1\CCC[C@]2(C)[C@@H]([C@H](C)CCCC(C)(C)O)CC[C@@H]12,inactive,inactive,inactive,inactive,inactive,,inactive,,
[O]=[Bi][O]C(=O)[O][Bi]=[O],inactive,inactive,inactive,inactive,inactive,inactive,inactive,inactive,inactive
CCCCC(=O)O[C@H]1CC[C@H]2[C@@H]3CCc4cc(O)ccc4[C@H]3CC[C@]12C,inactive,inactive,inactive,inactive,inactive,inactive,inactive,inactive,9.52 µM (active)
C[C@]12CC[C@@H]3c4ccc(OC(=O)c5ccccc5)cc4CC[C@H]3[C@@H]1CC[C@@H]2O,inactive,inactive,inactive,inactive,inactive,inactive,inactive,inactive,6.01 µM (active)

Structure (SMILES),Potency [1],Potency [2],Potency [3],Potency [4],outcome [5],Potency [6],outcome [7],Potency [8],Potency [9]
CN(C(=O)CO)c1c(I)c(C(=O)NCC(O)CO)c(I)c(C(=O)NCC(O)CO)c1I (stereo not drawn),inactive,inactive,inactive,inactive,inactive,inactive,inactive,inactive,inactive
CCc1ccc(S(=O)(=O)O)cc1,inactive,inactive,inactive,inactive,inactive,inactive,inactive,,
NC(=O)OC[C@@H]1[C@H](NC(=O)/C(=N\OCC(=O)O)c2csc(N)n2)C(=O)N1S(=O)(=O)O,inactive,inactive,inactive,inactive,inactive,inactive,inactive,inactive,inactive
COc1ccc(C2NC(=S)N3C(c4ccc(OC)c(OC)c4)NC(=S)N23)cc1OC (stereo not drawn),inactive,inactive,inactive,inactive,inactive,inactive,inactive,,
CCCCC(C)(O)C/C=C/[C@H]1[C@H](O)CC(=O)[C@@H]1CCCCCCC(=O)OC (stereo partly drawn),inactive,inactive,inactive,inactive,inactive,inactive,inactive,inactive,
CN1C(=O)CN2CCc3ccccc3C2c2cc(Cl)ccc21 (stereo not drawn),inactive,inactive,inactive,inactive,inactive,inactive,inactive,inactive,
CCOC(=O)Oc1c(OC)cc(C(=O)O[C@@H]2C[C@@H]3CN4CCc5c([nH]c6cc(OC)ccc56)[C@H]4C[C@@H]3[C@H](C(=O)OC)[C@H]2OC)cc1OC,inactive,inactive,,inactive,inactive,inactive,inactive,,
CCN(CC)CCCC(C)Nc1cc(/C=C/c2ccccc2Cl)nc2cc(Cl)ccc12 (stereo not drawn),inactive,inactive,inactive,inactive,inactive,inactive,inactive,inactive,
NS(=O)(=O)c1cc2c(cc1Cl)NC(Cc1ccccc1)NS2(=O)=O (stereo not drawn),inactive,inactive,inactive,inactive,inactive,inactive,inactive,,inactive
CC(Oc1ccccc1)C(=O)N[C@@H]1C(=O)N2[C@@H]1SC(C)(C)[C@@H]2C(=O)O (stereo partly drawn),inactive,inactive,,inactive,inactive,inactive,inactive,inactive,
N=C(N)c1ccc(OCCCOc2ccc(C(=N)N)cc2Br)c(Br)c1,inactive,inactive,inactive,inactive,inactive,,inactive,,
CSc1nc2cc(Oc3cccc(Cl)c3Cl)c(Cl)cc2[nH]1,inactive,inactive,inactive,inactive,inactive,inactive,inactive,,
O=C(O)COc1ccc(CCNS(=O)(=O)c2ccccc2)s1,inactive,inactive,,inactive,inactive,inactive,inactive,inactive,inactive
C[C@H](N)C(=O)N[C@@H](C)P(=O)(O)O,inactive,inactive,inactive,inactive,inactive,inactive,inactive,,
CC(=O)Oc1cc(C)c(OC(C)=O)c2ccccc12,inactive,inactive,inactive,inactive,inactive,inactive,inactive,inactive,
C=C1c2c(Cl)ccc(O)c2C(O)=C2C(=O)[C@]3(O)C(O)=C(C(N)=O)C(=O)[C@@H](N(C)C)[C@@H]3[C@@H](O)[C@H]12,inactive,inactive,inactive,inactive,inactive,inactive,inactive,inactive,
